Results: PMC4336329 (PLoS ONE, 2015)
Hit rate of the full screen: of about 310,000 compounds, about 14,000 (4.5%) showed an effect of 50% or more. The effect is printed as a negative number. The list comes from a sample in which strong results are over-represented; it also holds similar structures and randomly drawn compounds.

Biological target: human ether-à-go-go-related gene (hERG) potassium channel (human, UniProt Q12809)
Experiment: primary screen, population patch clamp on CHO cells stably expressing hERG; higher = less effect of the substance
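Further: peak tail current of the secondary pulse compared with the same well before compound.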

Sequence of human ether-à-go-go-related gene (hERG) potassium channel (Q12809 whole entry, looked up): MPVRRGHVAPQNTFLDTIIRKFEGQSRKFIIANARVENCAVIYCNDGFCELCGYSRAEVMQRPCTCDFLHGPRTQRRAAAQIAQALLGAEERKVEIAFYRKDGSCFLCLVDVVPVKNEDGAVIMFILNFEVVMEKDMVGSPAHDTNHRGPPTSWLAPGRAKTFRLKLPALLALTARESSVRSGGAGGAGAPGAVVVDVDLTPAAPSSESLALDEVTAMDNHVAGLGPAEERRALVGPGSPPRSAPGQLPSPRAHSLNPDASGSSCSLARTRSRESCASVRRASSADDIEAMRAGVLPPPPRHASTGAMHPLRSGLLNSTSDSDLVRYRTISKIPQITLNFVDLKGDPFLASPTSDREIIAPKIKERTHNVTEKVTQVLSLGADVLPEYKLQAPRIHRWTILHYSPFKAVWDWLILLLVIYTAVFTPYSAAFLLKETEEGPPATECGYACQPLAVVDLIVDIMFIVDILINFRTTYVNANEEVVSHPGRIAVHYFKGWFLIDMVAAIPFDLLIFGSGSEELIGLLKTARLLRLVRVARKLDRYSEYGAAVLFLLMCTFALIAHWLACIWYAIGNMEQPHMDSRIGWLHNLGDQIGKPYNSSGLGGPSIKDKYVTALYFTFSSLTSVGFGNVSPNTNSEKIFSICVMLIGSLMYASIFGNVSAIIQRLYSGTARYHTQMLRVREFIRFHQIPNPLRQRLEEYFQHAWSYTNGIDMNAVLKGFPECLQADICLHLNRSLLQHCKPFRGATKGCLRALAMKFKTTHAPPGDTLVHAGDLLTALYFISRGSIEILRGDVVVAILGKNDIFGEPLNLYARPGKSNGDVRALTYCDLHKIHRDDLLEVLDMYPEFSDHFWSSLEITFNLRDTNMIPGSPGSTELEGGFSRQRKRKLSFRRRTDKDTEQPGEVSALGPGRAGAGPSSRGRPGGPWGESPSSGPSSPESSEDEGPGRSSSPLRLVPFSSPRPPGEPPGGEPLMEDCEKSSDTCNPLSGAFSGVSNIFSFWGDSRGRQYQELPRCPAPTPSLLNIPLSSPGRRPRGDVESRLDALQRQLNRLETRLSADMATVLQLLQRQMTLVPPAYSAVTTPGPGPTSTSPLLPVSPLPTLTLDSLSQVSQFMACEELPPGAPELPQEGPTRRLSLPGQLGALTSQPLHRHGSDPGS

Structure (SMILES)	hERG current change (%, negative = inhibition) at 10uM
C/C(=C\C(=O)N1CCc2ccccc21)C(=O)O	18.5%
Cn1c(=O)c2c(nc(N3CCN(c4ccc([N+](=O)[O-])cc4)CC3)n2C)n(C)c1=O	-76.2%
c1ccc(CCCCNCC2COc3ccccc3O2)cc1 (centres unmarked)	-28.5%
CCOc1ccc(NC(=O)NCC2CCN(c3ccc(OC)cc3)C2)cc1 (centres unmarked)	-7.35%
CCN(CC)S(=O)(=O)c1ccc(C(=O)OCCN2C(=O)CCC2=O)cc1	-7.82%
COc1ccc(CSC2=NCCN2)cc1Cl.Cl	-18.2%
Cn1c(N2CCN(C(=O)Nc3ccc(C(F)(F)F)cc3)CC2)nc2ccccc21	-41.3%
Cc1ccc(CSCc2ccc(C(=O)NC3CC3)o2)cc1	-5.31%
CC(=O)NCCC(=O)Nc1nc(-c2cccs2)c(-c2cccs2)s1	-6.66%
CN(Cc1cnn(C)c1)Cc1nc(-c2ccc(Cl)cc2)no1	-4.26%
O=C1CCCc2c1cc(C(=O)Nc1ccc(Br)cn1)c(=O)n2-c1ccccc1	-2.93%
CCc1ccc(NC(=O)COc2cccc(-n3cnnn3)c2)cc1	-68%
Cn1c(SC/C=C/c2ccccc2)nnc1-c1ccco1	-27.1%
O=C(COC(=O)CCc1c[nH]c2ccccc12)NCc1ccc2c(c1)OCO2	13.2%
NS(=O)(=O)c1cccc(NC(=O)COC(=O)CCc2ccccc2)c1	17%
CCCCn1c(O)c(C(C)=NCCN2CCCCC2)c(=O)[nH]c1=O	-21.7%
CC(OC(=O)c1ccc2ncsc2c1)C(=O)N1CCCC1 (centres unmarked)	-56.9%
Cc1ccc2[nH]c(=O)c(CN(CC3CCCO3)C(=S)NCc3ccco3)cc2c1 (centres unmarked)	-8.49%
CC1CN(CCCSc2ccc(Cl)cc2)CC(C)O1.O=C(O)C(=O)O (centres unmarked)	-47.9%
CCN(CC(=O)Nc1ccc(OC)cc1)C(=O)c1ccc2c(=O)n3c(nc2c1)CCC3	9.77%

Structure (SMILES)	hERG current change (%, negative = inhibition) at 10uM
CC(C)CN(C(=O)COC(=O)/C=C/c1ccccc1)C1CCS(=O)(=O)C1 (centres unmarked)	-10.7%
CCN(CC(=O)Nc1cccc(S(N)(=O)=O)c1)Cc1nc2ccccc2c(=O)[nH]1	3.49%
COc1ccc(C(=O)c2oc3ccc(OC)cc3c2NC(C)=O)cc1	27.6%
CSc1cccc(CN2CCC(CO)(Cc3cccc(C(F)(F)F)c3)CC2)c1	-64.4%
CCOC(=O)COc1coc(CN2CCN(c3ccccc3)CC2)cc1=O	9.43%
COc1ccc(OCC(=O)NNC(=O)c2nn(C)c(=O)c3ccccc23)cc1	-21.1%
O=C(/C=C/c1ccc([N+](=O)[O-])cc1)c1cccnc1	-53%
Cc1ccc(CCNC(=O)C23CN(Cc4ccccc4)CC2C(c2cccc([N+](=O)[O-])c2)=NO3)cc1 (centres unmarked)	-14.8%
O=[N+]([O-])c1ccc2c(c1)C(c1ccccc1)=NCCN2	-69.1%
CCC(C)c1ccc(OCC(=O)O)cc1 (centres unmarked)	11.5%
Cc1ccc(NC(=O)C(=O)NCC2CCN(C(=O)c3cccc([N+](=O)[O-])c3)CC2)cc1	-16.5%
COCCN(CC1CCCN(C2Cc3ccccc3C2)C1)C(=O)CSC (centres unmarked)	-10.7%
CC(C)(C)c1ccccc1OCCOCCN1CCCCCC1.O=C(O)C(=O)O	-39.1%
CN(C)CCOCCOc1ccc(Cl)c2ccccc12.O=C(O)C(=O)O	-44.5%
CC(C)Cn1cnc2c1c(=O)n(C)c(=O)n2C	27.8%
COc1ccc(CN(CCC(c2ccc(F)cc2)C2CCOC(C)(C)C2)C(=O)c2ccco2)cc1 (centres unmarked)	-52.1%
COCCNC(=O)c1ccc(CS(=O)(=O)c2ccc(OC)cc2)o1	-0.154%
CC(C)(OC(=O)c1ccc(C(F)(F)F)cc1)c1cc2ccccc2c(=O)o1	14.6%
CCN1C(=NCc2ccc(OC)cc2)N[C@@H](CCc2ccccc2)[C@H](C(=O)NCc2ccc(OC)cc2)[C@H]1C	-65.4%
CCOC(=O)N1CCN(S(=O)(=O)c2ccc(C(=O)N(CCN(CC)CC)c3nc4ccc(C)cc4s3)cc2)CC1.Cl	-23.8%

Structure (SMILES)	hERG current change (%, negative = inhibition) at 10uM
CCn1cc(CN2CCC(C(=O)Nc3cccc(-c4cccc(OC)c4)c3)CC2)cn1	-49.8%
COC(=O)CSc1nnc(-c2cccnc2)n1-c1cc(OC)cc(OC)c1	-19.3%
CCCCN(C)Cc1c(C)[nH]c2c(Cl)cccc2c1=O	-38.7%
Cc1nn(C2CCOC(C)(C)C2)c2c1C(c1ccc(OC(C)C)cc1)SCC(=O)N2 (centres unmarked)	-15.5%
CN(Cc1ccc(OC(F)F)cc1)C(=O)c1ccc2nccnc2c1	-67.8%
CCOc1ccc(NC(=O)c2c(NC(=O)CN3CCN(C)CC3)sc3c2CCC3)cc1	-72.7%
CCn1c(N2CCN(S(=O)(=O)c3ccc(F)cc3)CC2)nc2ccccc21	-36.2%
O=C(Cc1ccccn1)c1ccc(Cl)cc1	17%
COc1ccc(-c2noc(C3CCCN(C(=O)c4cccs4)C3)n2)cc1 (centres unmarked)	-21.1%
CCCNC(=O)COc1coc(CN2CCN(C(=O)c3ccco3)CC2)cc1=O	3.56%
CC(=O)c1ccc(N2CCN(CC3CCCCC3)CC2)cc1	-24%
COc1ccc(CNS(=O)(=O)c2ccc(-c3ccc(=O)[nH]n3)s2)cc1OC	-29.5%
Cc1nnc2c(NC3CCCCC3)nc3ccccc3n12	1.89%
COc1ccc(C(=O)NC2CC3CCCC(C2)N3Cc2ccccc2)c(OC)c1 (centres unmarked)	-26.5%
CCN1CCN(C(=S)c2ccc(OC)cc2)CC1	-64.8%
Cc1ccc(-n2c(C)cc(C(=O)COC(=O)C3=NNC(=O)CC3)c2C)cc1	-42.3%
COc1cccc(N(CC(=O)NCc2ccco2)C(=O)CCC(=O)Nc2nccs2)c1	1.6%
Cc1nc(Nc2ccccc2)sc1-c1ccccc1	1.73%
COc1ccccc1NC(=O)CON=C(N)CC(=O)NC1CCCCC1	-1.99%
